# Assay outcomes from PubChem BioAssay.
# B2AR arrestin – agonists driving beta-arrestin recruitment to human beta2-adrenergic receptor; P07550; beta-arrestin recruitment to beta2AR, cell-based reporter; Potency, µM (titrated, usually from 46.1 µM), hits mostly activators; 330,000 compounds, 0.02% hits; AID 492947; further: nearly all actives have a fitted effect of over 65% in size
# CtBP-E1A blk – CtBP/E1A binding inhibition | AlphaScreen GST-E1A/His-CtBP binding, 1536-well; stronger effect = lower value | activity change, % (test concentration not listed) | 340,000 compounds, 0.49% hits; in the data active means activity change below about -65%; inconclusive means mostly about -30% to -63%
#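 AlphaScreen with 125 nM GST-E1A and 125 nM His-CtBP (5X stocks) in Tris pH 8.0, 300 mM NaCl, BSA, Tween 20, TCEP. Compounds preincubated 2 h at 37 deg C, then glutathione donor/nickel acceptor beads added for 1 h at 37 deg C in dark.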
# L3MBTL1 inh – inhibitors of human L3MBTL1; 230,000 compounds, 0.66% hits; AID 485360; AlphaScreen L3MBTL1–H3K9me1 peptide binding; Potency, µM (top dose mostly 57.1 µM), usual class: inhibitors; Q9Y468; further: nearly all actives have a fitted effect of over 60% in size
#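 Displacement of a biotinylated histone H3(1-15) peptide monomethylated at Lys9 (75 nM) from L3MBTL1 (50 nM) was measured by AlphaScreen after a 30 min room-temperature compound incubation; cefsulodin titration served as intraplate control.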
# Six1-Eya2 blk – Six1/Eya2 interaction inhibition; AlphaScreen GST-Six1/His-Eya2 binding, biochemical; stronger effect = lower value; activity change, % (concentration not given with the values); 360,000 compounds, 0.56% hits; AID 651725; in the data active means activity change below about -65%; inconclusive means mostly about -30% to -63%
#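 Homogeneous AlphaScreen proximity assay pairing GST-Six1 with His-tagged Eya2 (added as 5X mix: 250 nM and 500 nM) in 50 mM Tris pH 8.0, 300 mM NaCl, 1 mM TCEP. Glutathione donor and nickel acceptor beads; 1 h, 37 °C, dark.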
# Eya2 phos inh – blocks the phosphatase activity of human Eya2. O00167. 330,000 compounds, 0.006% hits. recombinant Eya2, OMFP fluorescence dephosphorylation (OMFP is methylfluorescein phosphate). AID 488837. Potency, µM (doses to about 76.9 µM), hits mostly inhibitors
# Target sequence (O00167 whole entry, looked up): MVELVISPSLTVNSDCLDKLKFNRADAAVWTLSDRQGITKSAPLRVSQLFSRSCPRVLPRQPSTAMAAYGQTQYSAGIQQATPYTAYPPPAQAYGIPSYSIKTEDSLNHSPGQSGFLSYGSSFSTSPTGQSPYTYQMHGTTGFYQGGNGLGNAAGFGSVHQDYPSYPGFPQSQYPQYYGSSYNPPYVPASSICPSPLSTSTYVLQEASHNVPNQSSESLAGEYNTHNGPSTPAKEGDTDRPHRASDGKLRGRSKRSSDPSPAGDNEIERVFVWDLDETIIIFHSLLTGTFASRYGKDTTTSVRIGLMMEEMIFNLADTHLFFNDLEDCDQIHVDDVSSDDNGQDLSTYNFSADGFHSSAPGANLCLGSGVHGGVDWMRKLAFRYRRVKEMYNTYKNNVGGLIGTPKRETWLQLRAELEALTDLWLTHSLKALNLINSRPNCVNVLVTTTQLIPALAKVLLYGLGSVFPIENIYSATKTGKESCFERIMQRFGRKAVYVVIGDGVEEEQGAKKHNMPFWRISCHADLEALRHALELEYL
#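 Eya2 protein (added as 0.2 uM solution) was preincubated with compound for 10 min at ambient temperature in 50 mM HEPES pH 7.5, 50 mM NaCl, 5 uM MgCl2, 0.05% BSA, 1 mM DTT. OMFP (added at 50 uM) then reacted 10 min; fluorescence read at 485/525 nm.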
# Numbers stand for hits; . = inactive; ? = inconclusive; / = no result given. Rows were chosen to be rich in hits. Some 0.9% of all compounds tested hit in one or more screens of this group. Unless noted, the call rests on the fitted dose curve; in most records, active means well fitted curve in the direction sought with a large enough effect; inconclusive means small, poorly fitted or top-dose-only effect, or another doubt; inactive means no such curve, though single readings can be large; an effect the other way counts as inactive or inconclusive.
SMILES,B2AR arrestin,CtBP-E1A blk,L3MBTL1 inh,Six1-Eya2 blk,Eya2 phos inh
S=c1[nH]nc(-c2ccccn2)n1/N=C/c1ccccc1,.,.,?,?,.
Nc1cc2c(cc1[N+](=O)[O-])OCCO2,.,.,.,.,.
COc1ncnc2c1ncn2CCCN(CCCc1ccccc1)CCCn1cnc2c(OC)ncnc21,/,.,/,.,/
O=C1COc2cc(S(=O)(=O)NCc3ccco3)c(Cl)cc2N1,.,/,32µM,/,.
O=C(CN1CCN(CC(=O)Nc2cccc(F)c2)CC1)Nc1ccc(-c2ccccc2)cc1,.,.,/,.,.
c1ccc(-c2nccc(-c3ccco3)n2)nc1,.,-67,.,?,.
CN1CCN(c2cc(-c3cc(O)c4ncccc4c3)ccn2)CC1,.,/,28µM,/,.
Cn1c(=O)c2cc(S(=O)(=O)NCCC(=O)NCc3ccccc3Cl)ccc2n(C)c1=O,.,-80.9,.,-68.8,.
O=C(CCC(=O)Nc1cc(C(F)(F)F)ccc1Cl)N/N=C\c1cc([N+](=O)[O-])ccc1O,.,-67,/,.,.
O=C(NNc1c2ccccc2nc2ccccc12)c1cccc(O)c1,.,-77,.,-65,.
CC(C)C[C@@H](COCc1ccc(Cl)cc1)N1CCN(C(=O)c2ccc(C(F)(F)F)cc2)CCC1=O,/,.,/,.,/
Cc1cc(C)n2c(Nc3ccc4c(c3)OCCO4)c(-c3ccco3)nc2n1,.,/,/,/,.
COc1ccc(NC(=O)c2c3c(nc4ccccc24)CCC3)cc1S(=O)(=O)N1CCOCC1,.,.,32µM,.,.
O=[N+]([O-])c1ccc2[nH]c(O)c(N=NC(=S)Nc3cccnc3)c2c1,.,-87.8,/,-80.2,.
Cn1c(=O)c2cc(S(=O)(=O)NCCC(=O)N3CC=C(c4ccccc4)CC3)ccc2n(C)c1=O,.,-85.9,.,?,.
Cc1ccc(C(O)c2ncc(-c3ccc(C(F)(F)F)cc3)[nH]2)cc1F (stereo unspecified),/,.,/,.,/
O=C(COC(=O)COc1ccccc1)NC1CCCC1,.,/,.,.,.
COC(=O)C1=C(C(=O)OC)SC(=C2C(=S)C(C)(C)N(C(=O)C3CC3)c3ccccc32)S1,.,-80.4,/,-76.9,.
O=C(Nc1nccs1)c1ccccn1,.,?,?,-86.8,.
CCOC(=O)C1CCN(c2nc(N)c3c(N)nc(SCC(=O)O)cc3c2C#N)CC1,.,?,25µM,.,.
COC1=CC(=O)C=C(OC)C1(O)CC(C)=O,/,.,/,.,/
c1ccc(-c2nnc(-c3ccccn3)nc2NC2CCCCC2)cc1,.,-94.7,/,-84.5,.
COc1ccc2cc(C(=O)N/N=C/c3cc(OC)c(OC)c(OC)c3)[nH]c2c1,.,?,/,?,.
CCOC(=O)CN(C(=O)CSc1nnc2c(n1)[nH]c1ccc(F)cc12)c1ccccc1,.,-70,.,-66,.
COc1ccc(/C=C/C(=O)NCC(=O)N=Nc2c(O)[nH]c3ccc([N+](=O)[O-])cc23)cc1,.,.,/,.,.
SMILES,B2AR arrestin,CtBP-E1A blk,L3MBTL1 inh,Six1-Eya2 blk,Eya2 phos inh
CCn1c(SCC(=O)N/N=C/C=C/c2ccco2)nnc1-c1ccccc1,.,.,?,?,.
COC(=O)C1=C(C(=O)OC)SC(=C2C(=S)C(C)(C)N(C(=O)C(C)C)c3ccccc32)S1,.,.,/,?,.
Oc1cccc(C=NCc2ccccc2)c1O,.,.,/,.,.
O=C(N/N=C\c1c(O)ccc2ccccc12)c1ccc(Cn2cccn2)o1,.,-73,.,-86,.
O=C(O)c1cccc(OCCN2CCCC2=O)c1,.,.,/,.,.
COc1cccc(/C=N/NC(=O)c2cc3c(OC)ccc(OC)c3[nH]2)c1O,.,/,/,-68.0,.
Cc1ccc(Nc2c(-c3ccccn3)nc3cc(C)ccn23)cc1,.,-93.1,/,-81.5,.
Cc1cc(C)n(-c2ccc(C(=O)Nc3ccc(C)c(S(=O)(=O)N4CCOCC4)c3)cc2)n1,.,-76,.,-73,.
CC(C)NC(=O)OC1CC2CC1[C@H]1CCCCN1C2=O (stereo partly specified),/,.,/,.,/
